Bioassay records (PubChem)
Most compounds without a hit are left out; they make up all but 12% or so of the library.
L major viab = reduces viability of Leishmania major promastigotes; resazurin fluorescence viability; inhibition, % at 10 µM; hit rate 9% among 200,000; in the data active means inhibition above about 50%;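 further: promastigotes grown with compound for 44 hours at 28 °C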
Arbovirus inh = blocks arbovirus infection; arbovirus infection cell-based antiviral screen; inhibition, % at 10 µM; hit rate 0.37% among 200,000; in the data active means inhibition above about 30%
WT yeast gro inh = growth inhibition of WT yeast, mitochondrial fusion screen | mitochondrial fusion phenotypic screen, WT strain | inhibition, % at 10 µM | hit rate 2.1% among 190,000; in the data active means inhibition above about 58%; tested in S. cerevisiae
CHOP inh = CHOP inhibition in unfolded protein response | hit rate 3.8% among 220,000 | AID 2732 | inhibition, % at 10 µM | CHO-K1 CHOP-promoter luciferase, tunicamycin-induced, 15-18 h;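 active means compounds that reduced the stress-induced luciferase reporter signal by more than about 70% of percent inhibition, limit read from the data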
Numbers stand for hits; - = inactive; . = no result given.

SMILES | L major viab | Arbovirus inh | WT yeast gro inh | CHOP inh
O=C(CCS(=O)(=O)c1cccc2nonc12)N1CC(=O)N(CCc2ccccc2)C(=O)C1 | - | - | - | 73
COc1ccc(C2CC(c3ccc(Br)cc3)=NN2C(=O)CN2CCCC2)cc1 (centres undefined) | . | . | . | -
COc1cccc(CNCCc2c[nH]c3ccccc23)c1OCc1ccccc1 | 99 | - | - | -
O=C(c1cncs1)N1CCCC(CNS(=O)(=O)c2cccs2)C1 (centres undefined) | - | - | - | -
COc1ccccc1N1CCN(C(c2ccccn2)c2nnnn2C2CCCCC2)CC1 (centres undefined) | - | - | - | -
C=CCNC(=S)Nc1sc2c(c1C#N)CCCC2 | 57.9 | - | - | -
CCOc1ccc(-n2c(N)c(C(=O)NCc3ccco3)c3nc4ccccc4nc32)cc1 | - | - | - | -
COc1ccccc1Cc1nc(-c2ccc(Br)o2)no1 | - | - | - | -
CCNC(=S)N(Cc1cccs1)Cc1cc2cc(OCC)ccc2[nH]c1=O | 96.2 | - | - | -
COc1cc(NC(=O)COC(=O)c2nc3nc(C)cc(C)n3n2)cc(OC)c1 | - | - | - | -
Cc1ccc2[nH]c(=O)c(-c3nc4cc(C)ccn4c3NCc3ccco3)cc2c1 | - | - | - | 93
O=C(Nc1cccc(S(=O)(=O)N2CCOCC2)c1)c1cn(-c2ccccc2)nc1-c1ccccc1 | - | - | - | -
Cc1cccc(OCCCC(=O)Nc2ccc(N3CCOCC3)cc2)c1 | - | - | - | -
CCOc1ccc(C(=O)CCN2CCCCC2)cc1 | - | - | - | -
Fc1ccc(NC(=S)N2CCN(c3cccc(C(F)(F)F)c3)CC2)cc1 | - | - | - | -
OCCC1CN(Cc2cc3c(cc2Cl)OCO3)CCN1C1CCCCC1 (centres undefined) | - | - | - | -
Cc1csc(-c2cnn(-c3ccccc3)c2NC(=O)c2ccc(C(F)(F)F)cc2)n1 | - | - | - | -
CCOc1nc(Nc2ccc([N+](=O)[O-])cc2)nc(NC(C)(C)C)n1 | 74 | - | - | -
O=C(CSc1nnc(-c2c[nH]c3ccccc23)o1)c1ccc(-c2ccccc2)cc1 | - | - | - | -
COc1ccc(CNCc2cccc(Cl)c2)cc1 | 65.8 | - | - | -
N#Cc1cccc(C#N)c1Oc1ccc(N)cc1 | . | . | . | -
COc1cccc(CN2CCC(N(CCc3ccccc3)Cc3ccccc3)CC2)c1OC | 99.2 | - | - | -
COc1ccc(CCN=C(N)NS(=O)(=O)c2ccc(C)c(C)c2)cc1 | - | - | - | -
CCNC(=S)NCc1ccco1 | 59 | - | - | -
O=C(O)CC(c1cccc2ccccc12)n1cccc1 (centres undefined) | - | - | - | -
SMILES | L major viab | Arbovirus inh | WT yeast gro inh | CHOP inh
COc1coc(C(O)CN)cc1=O (centres undefined) | - | - | - | -
O=[N+]([O-])c1cc(S(=O)(=O)c2ccc(N3CCCCC3)c([N+](=O)[O-])c2)ccc1N1CCCCC1 | 95 | - | - | -
O=C(c1cc(-c2ccccc2)nc2ccccc12)N1CCc2ccccc2C1 | 58 | - | 71 | -
Cc1cc([N+](=O)[O-])nn1CC(=O)N/N=C/c1ccc(O)cc1O | . | . | . | -
CCOc1ccc(C2=NNC(c3cccs3)=Nc3ccc(OC)cc32)cc1OCC | 67 | - | - | -
Cn1cccc1CC(=O)N/N=C/c1ccc(Cl)c([N+](=O)[O-])c1 | . | . | . | -
CC(=O)O[C@]1(C(C)=O)CC[C@H]2[C@@H]3C=C(Cl)C4=CC(=O)CC[C@]4(C)[C@H]3CC[C@@]21C | 68 | - | - | -
COC(=O)c1[nH]c2ccccc2c1NC(=O)CN1CC(C)OC(C)C1 (centres undefined) | - | - | - | -
Cc1cccc(NC(=S)N(CCN(C)C)Cc2cc3cc(C)ccc3[nH]c2=O)c1 | - | - | - | -
COc1cc(C2c3c(oc4ccccc4c3=O)C(=O)N2c2ccc(C)cn2)ccc1O (centres undefined) | - | - | - | -
O=C(COC(=O)CCc1nc2ccccc2s1)NCc1ccco1 | - | - | - | -
CCC1(C)CC(CCNS(=O)(=O)c2ccc(C)cc2)(c2ccc(C)cc2)CCO1 (centres undefined) | 52 | - | - | 73
COC(=O)c1c(NC(=O)CN2CCN(c3cccc(Cl)c3)CC2)sc(C)c1C | - | - | - | -
Cc1ccc(NC(=O)C(C)c2ccc(-c3ccccc3)c(F)c2)cc1 (centres undefined) | - | - | . | 73
COc1ccc(/C=C2\C(=O)N(Cc3ccc(F)cc3)CC(=O)N2Cc2ccccc2)cc1 | 95.3 | - | - | -
OC(Cc1cccnc1)(Cc1cccnc1)c1cc2ccccc2[nH]1 | 55.2 | - | - | -
CCCCSc1cnn(-c2ccccc2)c(=O)c1SCCCC | 79 | - | 64 | -
Clc1ccc(Sc2oc(/C=N/n3cnnc3)cc2Br)cc1 | 71 | - | - | -
CCOC(=O)c1ccc(NC(=O)CN2CCN(c3ccccc3)CC2)cc1 | 92 | - | - | -
CCOC(=O)Cc1csc(NC(=O)CSc2nnc(-c3ccc(C)cc3)o2)n1 | - | - | - | 78
CCOC(=O)c1sc(NC(=O)c2cccs2)cc1C | - | - | - | -
CN(C(=O)c1sc2nc(N3CCOCC3)c3c(c2c1N)CCCC3)c1ccccc1 | 100 | - | - | -
O=C1C(Cl)=C(Nc2ccc3cn[nH]c3c2)C(=O)c2ccccc21 | . | . | . | 106.6
O=C(CN1CCCC1)Nc1ccc(-c2nc3cc(NC(=O)CN4CCCC4)ccc3o2)cc1 | 101 | - | - | -
COc1ccc(C(=O)Nc2nc3ccccc3[nH]2)cc1OC | 65 | - | - | -
SMILES | L major viab | Arbovirus inh | WT yeast gro inh | CHOP inh
CN(C)CCCNC(CC(=O)Nc1cccc([N+](=O)[O-])c1)C(=O)O (centres undefined) | - | - | - | -
Cc1cc(S(=O)(=O)N2CCCCCC2)c(Cl)cc1Cl | - | - | - | 80
COc1ccc(N(C(=O)CCl)C(C(=O)NCCc2ccccc2)c2cccs2)cc1 (centres undefined) | 100.4 | - | - | 93.0
NCCCC[C@H]1CNC(=O)C(=O)N1CCC12CC3CC(CC(C3)C1)C2 | . | . | . | -
COC(=O)C(CC(=O)O)NCc1ccco1 (centres undefined) | . | . | . | -
COC(=O)c1ccc(NC(C(=O)OC)C(C)C)c([N+](=O)[O-])c1 (centres undefined) | - | - | - | -
O=C(NCc1cc(C(F)(F)F)cc(C(F)(F)F)c1)C1CC(c2ccccc2[N+](=O)[O-])=NO1 (centres undefined) | 87.8 | - | - | -
COc1cccc(OCCCOc2ccccc2C(C)C)c1 | - | - | - | 71
O=C(c1cccc(F)c1)N1CCC(N2CCOCC2)CC1 | 62 | - | - | -
CCOc1cc(/C=C2\SC(=O)N(CC(=O)Nc3ccccc3F)C2=O)cc([N+](=O)[O-])c1O | - | - | - | 92.5
CCCn1c(N/N=C\C=C\c2ccccc2)nc2c1c(=O)[nH]c(=O)n2C | - | - | - | 93
Cc1cc2c3c(c1)C(C)CC(C)(C)N3C(=O)C2=C(C#N)C#N (centres undefined) | . | . | . | -
CN(C)c1ccc(C(=O)/C=C/c2ccccc2)cc1 | - | - | - | -
COc1ccc(Cn2c(=O)[nH]c3cc(C(=O)NC4CCCC4)ccc3c2=O)cc1 | - | - | - | -
NC(=O)c1ccc(NC(=O)c2cccc3c2OCCCO3)cc1 | . | . | . | -
O=c1c2ccccc2c(-c2ccc(O)cc2)nn1-c1cccc(C(F)(F)F)c1 | - | - | 83.0 | 93.7
NC(=O)Nc1ccc(C(=O)OCC(=O)Nc2ccc([N+](=O)[O-])cc2C(F)(F)F)cc1 | - | - | - | -
CC(/C=C1\SC(=S)N(NC(=O)c2ccc(O)cc2)C1=O)=C\c1ccccc1 | - | - | 89.9 | -
CCOC(=O)c1sc2nc(NC(=O)C(C)(C)C)sc2c1C | 65.0 | - | - | 76.8
CC(C)c1ccc(C2CC(=O)c3cnc(N4CCc5ccccc5C4)nc3C2)cc1 (centres undefined) | - | - | 58 | -
